A selection: hits, their analogues and other compounds. The true share with any hit is near 7.3%.
Tau fluor cs: Counterscreen qHTS for Inhibitors of Tau Fibril Formation, Fluorescence Polarization; 0.93% of 280,000 active; tau K18 P301L Alexa594 fluorescence, heparin fibrillization; Potency, µM (top dose mostly 57.7 µM); AID 1463, 2008; note: nearly all actives have a fitted effect of over 55% in size
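Human tau K18 P301L (15 uM unlabeled, 0.24 uM Alexa 594-labeled) in 100 mM sodium acetate pH 7 with 20 uM heparin, 6 hr at 37 C. ThT 30 uM added, 1 hr ambient; Alexa 594 FP and total fluorescence read at 555/632 nm.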
RORg inh: qHTS for inhibitors of ROR gamma transcriptional activity; Nuclear receptor ROR-gamma (Mus musculus), P51450; Drosophila S2 Gal4-RORgamma UAS-luciferase reporter, 20 h; Potency, µM (titrated, usually from 53.6 µM), actives largely listed as inhibitors; 5.4% of 310,000 active; note: nearly all actives have a fitted effect of over 60% in size
Target sequence (P51450 whole entry, looked up, the tested form may be a part): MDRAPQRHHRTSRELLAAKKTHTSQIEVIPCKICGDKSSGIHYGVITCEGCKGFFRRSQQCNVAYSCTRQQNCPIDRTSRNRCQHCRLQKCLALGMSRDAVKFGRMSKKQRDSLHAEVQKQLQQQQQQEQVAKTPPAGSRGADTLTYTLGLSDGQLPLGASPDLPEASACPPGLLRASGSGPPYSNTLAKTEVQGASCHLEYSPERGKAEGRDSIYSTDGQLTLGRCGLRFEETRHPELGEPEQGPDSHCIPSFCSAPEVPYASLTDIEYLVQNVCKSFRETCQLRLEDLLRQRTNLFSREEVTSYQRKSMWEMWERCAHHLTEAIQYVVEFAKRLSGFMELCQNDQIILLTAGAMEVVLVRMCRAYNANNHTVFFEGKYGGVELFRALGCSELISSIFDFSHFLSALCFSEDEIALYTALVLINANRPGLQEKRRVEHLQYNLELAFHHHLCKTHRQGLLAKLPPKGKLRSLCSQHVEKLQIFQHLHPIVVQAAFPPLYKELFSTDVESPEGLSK
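Luciferase reporter read in Schneider cells carrying Gal4-RORγ (mouse) and UAS-Photinus luciferase; cells given compound 1 h before 700 uM copper sulfate induction, then incubated 20 h at ambient temperature.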
VP16 counter: VP16 counterscreen qHTS for inhibitors of ROR gamma transcriptional activity. Drosophila S2 Gal4-VP16 UAS-luciferase, luminescence, 20 h. Potency, µM (highest dose often 53.6 µM), usual class: inhibitors. 3.5% of 310,000 active. AID 2546, 2010;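 note: Gal4-VP16 expression switched on by copper sulfate through the metallothionein promoter; nearly all actives have a fitted effect of over 50% in size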
Tau ThT inhib: qHTS for Inhibitors of Tau Fibril Formation, Thioflavin T Binding. Microtubule-associated protein tau (Homo sapiens), P10636. recombinant tau K18 P301L (four-repeat tau fragment), heparin-induced fibrillization, ThT fluorescence. Potency, µM (series often up to 57.4 µM), most hits filed as inhibitors. 2.1% of 270,000 active. AID 1460, 2008; note: nearly all actives have a fitted effect of over 55% in size
Target sequence (P10636 561-689 P618L limits assumed): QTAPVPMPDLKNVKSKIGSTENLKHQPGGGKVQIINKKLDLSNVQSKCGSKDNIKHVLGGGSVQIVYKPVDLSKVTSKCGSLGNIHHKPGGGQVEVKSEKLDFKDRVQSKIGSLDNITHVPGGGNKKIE
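Recombinant human tau K18 fragment […] carrying P301L, 15 uM unlabeled plus 0.24 uM Alexa 594-labeled, was fibrillized with 20 uM heparin in 100 mM sodium acetate pH 7 for 6 hr at 37 C; 30 uM ThT fluorescence read after 1 hr.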
Tau fibril FP: qHTS for Inhibitors of Tau Fibril Formation, Fluorescence Polarization; Microtubule-associated protein tau (Homo sapiens), P10636; K18 P301L tau heparin fibrillization, Alexa594 FP, 6 h; Potency, µM (series often up to 57.7 µM), actives largely listed as inhibitors; 0.39% of 280,000 active; AID 1468, 2008; note: nearly all actives have a fitted effect of over 55% in size
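Steps: dispense K18 P301L tau (15 uM plus 0.24 uM Alexa 594 tracer, final) in pH 7 sodium acetate; add compound; add heparin (20 uM final); incubate 6 hr, 37 C; add ThT (30 uM final); after 1 hr ambient, read FP.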
Numbers stand for hits; 0 = inactive; ? = inconclusive; - = no result shown; ! = a repeat was not active; [ ] = another dose, or the depositor's remark. Calls come from the whole dose curve; as a rule, active = well fitted curve in the direction sought with a large enough effect; inconclusive = small, poorly fitted or top-dose-only effect, or another doubt; inactive = no such curve, though single readings can be large; an effect the other way counts as inactive or inconclusive.

SMILES | Tau fluor cs | RORg inh | VP16 counter | Tau ThT inhib | Tau fibril FP
CCCCN(CC)Cc1ccc(CNC(=S)Nc2ccc(C)cc2Cl)o1 | 0 | 16µM | 0 | 0 | 0
COc1cc(OC)c(C(=O)OCC(=O)N2CCOCC2)cc1OC | - | 0 | 0 | - | -
COc1cccc(/C=N/NC(=O)c2cc3c(OC)cccc3[nH]2)c1O | 0 | 0.79µM | 2.2µM | ? | 0
O=C(Nc1nc(-c2ccccc2)cs1)c1ccc(N2CCOCC2)c([N+](=O)[O-])c1 | ? | ? | ? | 8.9µM | 0
CCOC(=O)c1ccc(NC(=O)CCc2nc(-c3ccc(C)cc3)no2)cc1 | ? | ? | 7.9µM | ? | ?
COc1cc(/C=C2/SC(=Nc3ccc(O)cc3)NC2=O)ccc1O | ? | 0 | 0 | 4.5µM | ?
Cc1ccsc1/C=C/c1ccc2cccc(O)c2n1 | ? | 4.5µM | ? | ? | 0
COc1ccc(-c2cn[nH]c2-c2ccc(OCc3ccccc3)cc2O)cc1OC | 3.2µM[quencher] | 0 | 0 | 0 | ?
CCOC(=O)c1c(-c2cccc([N+](=O)[O-])c2)csc1NC(=O)C1CC1 | 0 | ? | ? | ? | 0
O=C(O)c1cc(N/N=C/C=C/c2ccccc2[N+](=O)[O-])ccc1Cl | ? | 0 | ? | 3.5µM | 0
Cc1ccc(N2NC(=O)/C(=C/c3ccc(-c4ccc(Cl)c(C(=O)O)c4)o3)C2=O)cc1C | 0 | 0 | 0 | ? | 0
COCCn1c(=O)c(-c2cccs2)nc2cnc(N3CCOCC3)nc21 | - | 0 | 0 | - | -
CCN(CC)c1ccc(/C=C(\C#N)C(N)=O)cc1 | 0 | 0 | 0 | ? | 0
Cc1ccc(/C=C/C(=O)NC2=NCCS2)cc1 | 0 | 11µM | ? | 0 | 0
CCCSc1cc(NCCOC(C)=O)c([N+](=O)[O-])c2nonc12 | ? | 0 | 0 | ? | 0
CC(=O)c1cccc(NC(=S)NC(=O)CC(C)(C)C)c1 | 0 | 13µM | ? | 0 | 0
N#C/C(=C\c1ccc(O)cc1)c1nc2ccccc2o1 | ? | 0 | 0 | ? | 0
Nn1cnnc1N/N=C/c1cccc(Cl)c1Cl | - | 0 | 0 | - | -
CC(C)C(=O)Nc1ccc2nc(SCC(=O)N3CCc4ccccc43)sc2c1 | 0 | - | - | 0 | 0
C=CCOc1ccc(/C=C2\SC(=S)N(NS(=O)(=O)c3ccccc3)C2=O)cc1 | - | 0 | 0 | - | -
Cc1ccc(NC(=O)C(Cc2ccccc2)N2Cc3ccccc3C2=O)cc1Cl (centres undefined) | 0 | - | - | 0 | ?
CS(=O)(=O)N1CCN(c2ccc(NC(=O)c3ccc([N+](=O)[O-])o3)cc2)CC1 | 0 | 0 | ? | ? | 0
C=CCn1c(Sc2ncc([N+](=O)[O-])s2)n[nH]c1=O | ? | 4.5µM | 4µM | ? | ?
COc1ccc(-c2noc(CC(=O)N(C)c3cccc(C)c3)n2)cc1 | 0 | - | - | 0 | 0
FC(F)(F)c1nnc2c(Sc3ccccn3)nc3ccccc3n12 | 0 | 10µM | 20µM | ? | ?
SMILES | Tau fluor cs | RORg inh | VP16 counter | Tau ThT inhib | Tau fibril FP
Cc1cccc(/C(N)=N/OC(=O)c2cccnc2)c1 | 0 | 8.9µM | ? | 0 | 0
N#C/C(=N\Nc1ccccc1)C(N)=S | 0 | 13µM | ? | ? | 0
COc1ccc(Cl)cc1C(=O)Nc1ccc2nc(Nc3cccc(Cl)c3)cc(C)c2c1 | 16µM[quencher] | - | - | ? | 0
CCN1CCN(Cc2c(O)ccc3oc(C)c(C(=O)Nc4ccc(OC)cc4)c23)CC1 | 0 | - | - | 0 | 0
COc1cc(C(=O)O/N=C(\N)c2ccccn2)cc(OC)c1OC | 0 | 0 | 0 | 0 | 0
O=C(COc1ccc2ccccc2c1)NNC(=O)c1cnccn1 | 0 | ? | 0 | 0 | 0
COc1ccc2nc(N3C(=O)CNC3=S)sc2c1 | 0 | 0.5µM | 5.6µM | - | 0
CN1CCN(C(=S)NC(=O)c2ccccc2Cl)CC1 | - | 14µM | 18µM | - | -
COCC(C)NC(=O)c1cc2cccc([N+](=O)[O-])c2[nH]1 (centres undefined) | 0 | 0 | 0 | - | 0
C/C(=N\NC(=O)c1ccc([N+](=O)[O-])c(C)c1)c1ccccc1Cl | 0 | 7.9µM | ? | 0 | 0
CC(N)CCCP(=O)(O)O (centres undefined) | 0 | - | - | 0 | 0
COc1ccc(N(CC(=O)NCc2ccco2)C(=O)CCC(=O)Nc2nccs2)c(OC)c1 | - | 0 | 0 | - | -
O=C(O)c1ccc(N/N=C/c2ccc(-c3ccccc3Cl)o2)cc1 | ? | ? | ? | ? | 0
CCC(Sc1nc2ccncc2[nH]1)C(=O)Nc1cc(C)ccc1C (centres undefined) | 0 | - | - | 0 | 0
CC1CCCCN1CCCNC(=O)c1ccc(N2CCCC2=O)cc1 (centres undefined) | - | 0 | 0 | - | -
Cc1cc(C)c2c(N)c(S(=O)c3ccc(C(C)(C)C)cc3)sc2n1 (centres undefined) | ? | 0 | 0 | 25µM | ?
Cc1ccc(Cl)cc1NC(=O)CSc1nc2ccccc2c2nc(-c3ccccc3)nn12 | 0 | - | - | 0 | 0
Cn1ncc2c(NNC(=O)c3ccc(Cl)c(Cl)c3)ncnc21 | 0 | 0.316µM | 1.12µM | ? | 0
COc1ccc(NC(=O)N2CCc3nc(-c4ccccc4)c4c(c3C2)CO[C@@H](C)C4)cc1 | 0[11.6 µM] | - | - | 0[11.5 µM] | 0[11.6 µM]
CCCC(=O)NC(c1ccc(N(C)C)cc1)c1c(O)ccc2ccccc12 (centres undefined) | ? | ? | 0 | 0 | 0
Cc1ccc(-n2c(=O)c3ccc(C(=O)NCc4ccccc4Cl)cc3n(CC(=O)Nc3cccc(F)c3)c2=O)cc1 | ? | - | - | 0 | 16µM
N/C(=N\OC(=O)c1ccccc1)c1ccccn1 | 0 | 1.6µM | ? | 0 | 0
C1=C(CCNCC2CC2)CCCC1 | 0 | 5µM | 0 | 0 | 0
CCc1nnc(NC(=O)c2cc(S(=O)(=O)N(C)c3ccc(OC)cc3)ccc2Cl)s1 | - | 0 | 0 | - | -
O=C(NC1CCCCCC1)C1CCN(C(=O)N2CCOc3ccccc32)CC1 | 7.1µM[quencher] | - | - | 0 | ?
